Experimental data taken from PubChem BioAssay AID1159580 (chemical genetic matrix, 2015).
Screen size: about 5,500 compounds; about 2,000 (36%) were called active. Another 18% or so got no clear call; they are omitted. Rule as the data show it: active = normalized growth mostly below about 0.91 (no sharp cut-off); inconclusive = no clear call, values can overlap the other calls; inactive = mostly above about 0.92. This is one part of the list.

Experiment: chemical genetic growth profiling, strain panel (AID 1159580);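 also: tested at 20 µM; growth read once vehicle control cultures reached saturation at 30 °C; 1 = growth at the plate median or of vehicle wells; lower values mean less growth of the strain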
Conditions: growth OD

Measured: normalized growth

O=C1C=CC2=C3c4cc(O)c(O)cc4CC3(O)COC2=C1O (centres undefined)
inactive: S. cerevisiae deletion strains, locus YJR043C, strain POL32, hits give low values 0.868 | S. cerevisiae deletion strains, locus YJR066W, strain TOR1, hits give low values 0.953 | S. cerevisiae deletion strains, locus YJR075W, strain HOC1, hits give low values 0.981 | S. cerevisiae deletion strains, locus YKL068W, hits give low values 1.02 | S. cerevisiae deletion strains, locus YKL085W, strain MDH1 (second series), hits give low values 1.02 | S. cerevisiae deletion strains, locus YKL085W, strain MDH1, hits give low values 1.02 | S. cerevisiae deletion strains, locus YKL160W, strain elf1, hits give low values 1.01 | S. cerevisiae deletion strains, locus YKR001C, strain vps1, hits give low values 1.06 | S. cerevisiae deletion strains, locus YKR026C, strain gcn3, hits give low values 1.05 | S. cerevisiae deletion strains, locus YKR091W, strain srl3, hits give low values 1.04 | S. cerevisiae deletion strains, locus YLL001W, strain dnm1, hits give low values 1 | S. cerevisiae deletion strains, locus YLL026W, hits give low values 1.02 | S. cerevisiae deletion strains, locus YLL041C, strain sdh2, hits give low values 1.02 | S. cerevisiae deletion strains, locus YLR027C, strain aat2, hits give low values 1.01 | S. cerevisiae deletion strains, locus YLR039C, strain RIC1, hits give low values 0.848 | S. cerevisiae deletion strains, locus YLR058C, strain SHM2, hits give low values 0.92 | S. cerevisiae deletion strains, locus YLR102C, strain apc9, hits give low values 1.03 | S. cerevisiae deletion strains, locus YLR113W, strain HOG1, hits give low values 1.06 | S. cerevisiae deletion strains, locus YLR221C, strain rsa3, hits give low values 0.992 | S. cerevisiae deletion strains, locus YLR258W, strain gsy2, hits give low values 0.996 | S. cerevisiae deletion strains, locus YLR262C, strain YPT6 (second series), hits give low values 0.875 | S. cerevisiae deletion strains, locus YLR262C, strain YPT6, hits give low values 0.931 | S. cerevisiae deletion strains, locus YLR268W, strain sec22, hits give low values 1.01 | S. cerevisiae deletion strains, locus YLR320W, strain mms22, hits give low values 1.04 | S. cerevisiae deletion strains, locus YLR330W, strain CHS5, hits give low values 1.01 | S. cerevisiae deletion strains, locus YLR342W, strain FKS1 (second series), hits give low values 0.86 | S. cerevisiae deletion strains, locus YLR342W, strain FKS1, hits give low values 0.994 | S. cerevisiae deletion strains, locus YLR357W, strain rsc2, hits give low values 0.88 | S. cerevisiae deletion strains, locus YLR370C, strain arc18, hits give low values 0.977 | S. cerevisiae deletion strains, locus YLR371W, strain rom2, hits give low values 0.96 | S. cerevisiae deletion strains, locus YLR384C, strain iki3, hits give low values 1.02 | S. cerevisiae deletion strains, locus YLR418C, strain cdc73, hits give low values 0.954 | S. cerevisiae deletion strains, locus YML016C, strain PPZ1, hits give low values 0.938 | S. cerevisiae deletion strains, locus YML032C, strain rad52, hits give low values 1.05 | S. cerevisiae deletion strains, locus YML120C, strain ndi1, hits give low values 1.02 | S. cerevisiae deletion strains, locus YML124C, strain tub3, hits give low values 1.03 | S. cerevisiae deletion strains, locus YMR078C, strain ctf18, hits give low values 1.05 | S. cerevisiae deletion strains, locus YMR125W, strain sto1, hits give low values 1.11 | S. cerevisiae deletion strains, locus YMR129W, hits give low values 1.03 | S. cerevisiae deletion strains, locus YMR205C, strain PFK2, hits give low values 1.05 | S. cerevisiae deletion strains, locus YMR223W, strain ubp8, hits give low values 1.01 | S. cerevisiae deletion strains, locus YMR263W, strain SAP30, hits give low values 0.965 | S. cerevisiae deletion strains, locus YMR307W, strain GAS1, hits give low values 0.815 | S. cerevisiae deletion strains, locus YNL067W, strain RPL9B, hits give low values 0.956 | S. cerevisiae deletion strains, locus YNL071W, strain lat1, hits give low values 1.04 | S. cerevisiae deletion strains, locus YNL183C, strain NPR1, hits give low values 0.983 | S. cerevisiae deletion strains, locus YNL233W, strain BNI4, hits give low values 0.97 | S. cerevisiae deletion strains, locus YNL248C, strain rpa49, hits give low values 1.03 | S. cerevisiae deletion strains, locus YNL250W, strain rad50, hits give low values 1 | S. cerevisiae deletion strains, locus YNL271C, strain bni1, hits give low values 1.01 | S. cerevisiae deletion strains, locus YNL298W, strain CLA4, hits give low values 1.01 | S. cerevisiae deletion strains, locus YNL307C, strain MCK1, hits give low values 1.02 | S. cerevisiae deletion strains, locus YNL322C, strain KRE1 (second series), hits give low values 1.05 | S. cerevisiae deletion strains, locus YNR049C, strain mso1, hits give low values 1.05 | S. cerevisiae deletion strains, locus YNR052C, strain pop2, hits give low values 1.01 | S. cerevisiae deletion strains, locus YOL012C, strain htz1 0.462 | S. cerevisiae deletion strains, locus YOL147C, strain pex11, hits give low values 1.03 | S. cerevisiae deletion strains, locus YOR001W, strain rrp6, hits give low values 1.01 | S. cerevisiae deletion strains, locus YOR061W, strain CKA2, hits give low values 0.977 | S. cerevisiae deletion strains, locus YOR069W, strain VPS5, hits give low values 0.992 | S. cerevisiae deletion strains, locus YOR070C, strain gyp1, hits give low values 0.969 | S. cerevisiae deletion strains, locus YOR080W, strain dia2, hits give low values 1.04 | S. cerevisiae deletion strains, locus YOR083W, strain WHI5, hits give low values 0.965 | S. cerevisiae deletion strains, locus YOR136W, strain idh2, hits give low values 1.05 | S. cerevisiae deletion strains, locus YOR144C, strain elg1, hits give low values 1.03 | S. cerevisiae deletion strains, locus YOR184W, strain ser1, hits give low values 1.04 | S. cerevisiae deletion strains, locus YOR231W, strain MKK1, hits give low values 1.02 | S. cerevisiae deletion strains, locus YOR265W, strain rbl2, hits give low values 1.02 | S. cerevisiae deletion strains, locus YOR270C, strain vph1, hits give low values 0.956 | S. cerevisiae deletion strains, locus YOR290C, strain snf2, hits give low values 0.985 | S. cerevisiae deletion strains, locus YOR316C, strain cot1, hits give low values 1.04 | S. cerevisiae deletion strains, locus YPL078C, strain atp4, hits give low values 1.01 | S. cerevisiae deletion strains, locus YPL106C, strain sse1, hits give low values 0.99 | S. cerevisiae deletion strains, locus YPL240C, strain hsp82, hits give low values 1.03 | S. cerevisiae deletion strains, locus YPL241C, strain CIN2, hits give low values 0.994 | S. cerevisiae deletion strains, locus YPL256C, strain CLN2, hits give low values 1.05 | S. cerevisiae deletion strains, locus YPR119W, strain clb2, hits give low values 1.02 | S. cerevisiae deletion strains, locus YPR141C, strain kar3, hits give low values 1.01 | S. cerevisiae deletion strains, locus YPR163C, strain tif3, hits give low values 1.02 | S. cerevisiae deletion strains, locus YPR167C, strain met16, hits give low values 1.04 | S. cerevisiae deletion strains, strain wtn01, hits give low values 1.03
active: S. cerevisiae deletion strains, locus YKL009W, strain mrt4, hits give low values 1.16 [resistant] | S. cerevisiae deletion strains, locus YKL190W, strain CNB1, hits give low values 0.908 | S. cerevisiae deletion strains, locus YMR058W, strain fet3, hits give low values 0.611 | S. cerevisiae deletion strains, locus YNL128W, strain TEP1, hits give low values 0.845 | S. cerevisiae deletion strains, locus YNL209W, strain ssb2, hits give low values 0.831 | S. cerevisiae deletion strains, locus YOR106W, strain vam3, hits give low values 0.811 | S. cerevisiae deletion strains, locus YPL051W, strain arl3, hits give low values 0.884 | S. cerevisiae strains, strain wild type, hits give low values 0.814
